PubChem BioAssay
Activity calls are given as the source filed them.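 How the source made its calls, unless noted: active means inhibition above 20% together with a positive visual image hit; inconclusive means visual image hit but inhibition not above 20%; inactive means no visual image hit.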

How the values were obtained:
[1] = inhibitors of TNFa-induced NFkB p65 translocation, primary screen, imaging, HUVEC, MLSMR starter and 10KST1 sets (AID 438); conditions: HUVEC TNFa-induced p65 nuclear translocation; cell count: measured here: nuclei count (cytotoxicity indicator), at 2.08 µM; inhibition: at 2 µM, stronger effect = higher value, 0% TNFa-plus-vehicle, 100% no-TNFa wells;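 further: compound added about 3h40 before a 20 min TNFalpha stimulation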;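 on inhibition: signal is the nuclear over cytoplasmic p65 intensity ratio per well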
[2] = reduction of polyQ htt aggregates in cells – imaging, exon1htt(103Q)mCFP cells, high-content imaging, primary screen (AID 483;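 active means visual image review flags a hit and inhibition of aggregation exceeds 20%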;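 further: compound exposure lasted 3 days before fixation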;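 on nuclei count: percent of the per-plate median nuclei count of sample wells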); conditions: exon1htt(103Q)mCFP cell line, aggregate imaging, at 2 µM; inhibition of aggregation: stronger effect = higher value; nuclei count: measured here: cell count, toxicity
[3] = endothelial E-selectin expression blockers – imaging, HUVEC, immunofluorescence, MLSMR starter and 10KST1 sets, primary screen (AID 487;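 active means visually confirmed hit in the image check and inhibition above 20%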;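 on inhibition: signal is fraction of cell area covered by stained E-selectin grains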;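 on nuclei count: 100% = median nuclei count of all wells on the same plate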); conditions: HUVEC TNFalpha-induced E-selectin immunofluorescence imaging, at 2 µM; inhibition: stronger effect = higher value; nuclei count: measured here: cell number, toxicity
[4] = target: Voltage-gated potassium channel subunit beta-2 (Rattus norvegicus) (UniProt P62483); test: inhibitors of rat Kvbeta2 reductase activity – biochemical, NADPH fluorescence, primary screen (AID 622;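 active means fluorescence slope higher than the sample average by over 3 SD, cut at about -0.22 in these data, passing the limit was not always enough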;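 further: slope of raw intensity against log time taken from 70 to 1610 s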); conditions: recombinant KvBeta, 4-cyanobenzaldehyde reduction, at 10 µM, stronger effect = higher value
[5] = target: Voltage-gated potassium channel subunit beta-2 (Rattus norvegicus) (UniProt P62483); test: enhancers of rat Kvbeta2 NADPH turnover – biochemical, NADPH fluorescence, primary screen (AID 623;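 active means NADPH fluorescence slope more negative than the mean of all samples by about 3 SD, 99.7% confidence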;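 further: fluorescence intensity change per second fitted from 20 to 320 s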); conditions: Recombinant KvBeta, NADPH fluorescence decrease slope, 10 min; at 10 µM; stronger effect = lower value
[6] = target: Alpha-2C adrenergic receptor (Homo sapiens) (UniProt P18825); test: compounds altering alpha2C-coupled GIRK flux – cell-based, HEK293 alpha2C/GIRK1/2, thallium flux, primary screen (AID 624;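 active means fluorescence slope after compound addition differing from the mean of all screened samples at 99.7% confidence, in either direction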;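 further: slope of fluorescence ratio to pre-addition baseline per second over 15 to 24 s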); conditions: thallium flux BTC fluorescence, at 10 µM, actives lie on both sides
[7] = blockers of RIG-like receptor reporter activation – cell-based, Sendai virus stimulus, luciferase, 10K MLSCN set, TLR/RLR signaling modifier project, primary screen (AID 602276;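 active means inhibition at or above 50% at 10 µM; inactive means inhibition below 50%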;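 further: firefly luciferase from ISG56 promoter only with Renilla not read in this screen; 0% = Sendai virus plus DMSO and 100% = medium plus DMSO without virus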); conditions: HEK293 RL24 IRF3 luciferase reporter, at 10 µM, stronger effect = higher value
[8] = TLR3 IRF3 reporter activation blockers – cell-based, poly I:C stimulus, luciferase, 10K MLSCN set, primary screen (AID 602277;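 active means inhibition of the reporter signal at or above 50%; inactive means inhibition below 50%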); conditions: HEK293-TLR3 RL24 IRF3 luciferase reporter, at 10 µM, stronger effect = higher value

Sequence of Voltage-gated potassium channel subunit beta-2 (Rattus norvegicus) (P62483 whole entry, looked up): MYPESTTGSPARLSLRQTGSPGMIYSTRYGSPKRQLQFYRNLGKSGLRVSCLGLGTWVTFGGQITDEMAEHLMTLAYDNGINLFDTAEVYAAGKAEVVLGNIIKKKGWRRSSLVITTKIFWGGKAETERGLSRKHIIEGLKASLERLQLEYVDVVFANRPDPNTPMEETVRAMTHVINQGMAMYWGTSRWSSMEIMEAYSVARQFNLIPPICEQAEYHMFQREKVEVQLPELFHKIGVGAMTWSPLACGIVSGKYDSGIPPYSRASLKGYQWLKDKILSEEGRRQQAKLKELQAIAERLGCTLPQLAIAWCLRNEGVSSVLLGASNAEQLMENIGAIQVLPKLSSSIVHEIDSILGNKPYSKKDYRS
Sequence of Alpha-2C adrenergic receptor (Homo sapiens) (P18825 whole entry, looked up): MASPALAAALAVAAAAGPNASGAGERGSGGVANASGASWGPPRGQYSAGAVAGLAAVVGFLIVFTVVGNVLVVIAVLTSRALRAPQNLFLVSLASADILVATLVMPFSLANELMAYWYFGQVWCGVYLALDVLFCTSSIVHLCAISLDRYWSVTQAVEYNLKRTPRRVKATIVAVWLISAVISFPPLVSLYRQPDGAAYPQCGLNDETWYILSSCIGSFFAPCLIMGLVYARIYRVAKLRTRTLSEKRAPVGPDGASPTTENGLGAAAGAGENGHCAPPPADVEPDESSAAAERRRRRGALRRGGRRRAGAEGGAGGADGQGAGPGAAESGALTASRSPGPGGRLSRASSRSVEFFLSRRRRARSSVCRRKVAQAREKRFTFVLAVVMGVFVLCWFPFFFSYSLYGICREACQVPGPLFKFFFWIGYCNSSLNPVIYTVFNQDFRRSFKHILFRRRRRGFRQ

Compound | cell count [1] | inhibition [1] | inhibition of aggregation [2] | nuclei count [2] [%] | inhibition [3] | nuclei count [3] [%] | fluorescence slope [4] | NADPH fluorescence slope [5] | slope [6] | inhibition [7] | inhibition [8]
CN=C(Nc1cc(C)nn1-c1ccccc1)c1ccccc1 | 455 | 0.5% (inactive) | -5.8% (inactive) | 114 | 23% (inactive) | 90.5 | -0.519 (inactive) | -2.6e-05 (inactive) | 0.00474 (inactive) | 12.8% (inactive) | 17.1% (inactive)
COc1ccc(-c2nnc(-c3cccs3)o2)cc1OC | 384 | -0.2% (inactive) | 6.2% (inactive) | 99 | 67.8% (active) | 94.7 | -0.343 (inactive) | 3e-05 (inactive) | 0.00689 (inactive) | -76.7% (inactive) | -170% (inactive)
Oc1ccc2cccnc2c1 | 719 | -12.9% (inactive) | -15.8% (inactive) | 100 | -44.3% (inactive) | 118 | -0.12 (active) | 2.2e-05 (inactive) | 0.00432 (inactive) | -2.36% (inactive) | 0.747% (inactive)
Cn1c(/C=N/n2cnnc2)nc2ccccc21 | 448 | 3.5% (inactive) | -4.4% (inactive) | 114 | -12.1% (inactive) | 123 | -0.0404 (active) | -7e-06 (inactive) | 0.00495 (inactive) | 6.17% (inactive) | 35.3% (inactive)
Cn1nc(C(=O)NC2CCCCCC2)ccc1=O | 348 | -4.6% (inactive) | 14% (inactive) | 105 | -2.2% (inactive) | 121 | -0.608 (inactive) | -2.1e-05 (inactive) | 0.00579 (inactive) | 9.51% (inactive) | 11.7% (inactive)
CCOC(=O)c1ccccc1NC(=O)c1ccc(NS(C)(=O)=O)cc1 | 485 | -2.2% (inactive) | 10.4% (inactive) | 90.2 | 26.8% (inactive) | 86 | -0.473 (inactive) | -6e-06 (inactive) | 0.00606 (inactive) | 6.8% (inactive) | 11.4% (inactive)
O=C(c1ccccc1)N1CCN(Cc2ccccc2Br)CC1 | 234 | -2.5% (inactive) | 23.9% (inactive) | 77.4 | -25.8% (inactive) | 96.1 | -0.428 (inactive) | -4.5e-05 (inactive) | 0.00425 (inactive) | 9.36% (inactive) | 4.59% (inactive)
COc1cccc(-c2nnc(SCC(N)=O)n2-c2ccc(Cl)cc2)c1 | 327 | -6.5% (inactive) | -11.9% (inactive) | 107 | -60.5% (inactive) | 94.5 | -0.495 (inactive) | -0.000142 (inactive) | 0.00431 (inactive) | 8.3% (inactive) | 13.1% (inactive)
CCOC(=O)c1cc2c(=O)n3cccc(C)c3nc2n(CCOC)c1=NC(=O)c1ccncc1 | 397 | -0.2% (inactive) | -15.8% (inactive) | 100 | -4.6% (inactive) | 96.5 | -0.346 (inactive) | -4.3e-05 (inactive) | 0.00713 (inactive) | 16.8% (inactive) | 12.5% (inactive)
O=C(c1cc2cc(Cl)cc(Cl)c2oc1=O)N1CCOCC1 | 275 | 13.1% (inactive) | -12% (inactive) | 87.4 | -63.2% (inactive) | 110 | -0.48 (inactive) | -6.7e-05 (inactive) | 0.0058 (inactive) | 26.9% (inactive) | 30.3% (inactive)
CCOC(=O)N1CCN(C(=O)CN2C(=O)COc3ccc(C)cc32)CC1 | 590 | 1.5% (inactive) | 9.7% (inactive) | 98.6 | -64.6% (inactive) | 107 | -0.364 (inactive) | -3.7e-05 (inactive) | 0.00215 (inactive) | 7.89% (inactive) | 29.7% (inactive)
Cc1ccc(NC(=O)CSc2nnc(-c3cnccn3)n2Cc2ccco2)cc1C | 228 | -3.5% (inactive) | 4.6% (inactive) | 76.2 | 35.1% (inactive) | 65.4 | -0.418 (inactive) | 3.1e-05 (inactive) | 0.00338 (inactive) | 6.92% (inactive) | 17.3% (inactive)
COc1cccc(-c2nc(CS(=O)(=O)CC(=O)N3CCN(c4ccccn4)CC3)c(C)o2)c1 | 752 | -4.4% (inactive) | 2.6% (inactive) | 115 | -72.1% (inactive) | 114 | -0.506 (inactive) | -1.1e-05 (inactive) | 0.00682 (inactive) | 6.91% (inactive) | -1.07% (inactive)
COc1ccc(Nc2nc(-c3sc(N)nc3C)cs2)cc1 | 661 | -5.8% (inactive) | -10.7% (inactive) | 116 | -75.8% (inactive) | 118 | -0.376 (inactive) | -6.4e-05 (inactive) | 0.0038 (inactive) | -13.1% (inactive) | -17.6% (inactive)
